Measurements reported in the supplement of paper PMC8253809.

System: DIPGX7 (H3.3 K27M diffuse intrinsic pontine glioma line)
Experiment: growth inhibition (% activity, log2 RLU normalised to DMSO / staurosporine); higher = more growth inhibition
Conditions: 33 µM
How it was run: (§1)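 Cells (pHGG lines and H9-derived neural stem cells) were plated on Geltrex-coated 384-well plates and exposed to approved drugs at a single final concentration of about 33 μM, in triplicate, for 7 days at 37 °C, 5% CO2. Log2-transformed CellTiter-Glo luminescence was normalised per plate to % activity between solvent and positive control wells, and the growth-inhibition value is the median over replicates.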

Compound	growth inhibition [%]
c1ccc(CN(CC2=NCCN2)c2ccccc2)cc1	0.575
CC(C)CN(C[C@@H](O)[C@H](Cc1ccccc1)NC(=O)O[C@H]1CCOC1)S(=O)(=O)c1ccc(N)cc1	-0.0284
COc1cccc2c1C(=O)c1c(O)c3c(c(O)c1C2=O)C[C@@](O)(C(C)=O)C[C@@H]3O[C@H]1C[C@H](N)[C@H](O)[C@H](C)O1	54.9
CCOc1ccc2ccccc2c1C(=O)N[C@@H]1C(=O)N2[C@@H]1SC(C)(C)[C@@H]2C(=O)O	1.5
CCOc1nc2cccc(C(=O)OCc3oc(=O)oc3C)c2n1Cc1ccc(-c2ccccc2-c2noc(=O)[nH]2)cc1	1.02
COc1ccc2c(c1)c(CC(=O)OCC(=O)O)c(C)n2C(=O)c1ccc(Cl)cc1	3.74
N[C@@H]1CONC1=O	0.738
O=C(O)c1ccc(-n2nc(-c3ccccc3O)nc2-c2ccccc2O)cc1	0.0493
CCCCCCNC(=O)n1cc(F)c(=O)[nH]c1=O	4.27
C=C1/C(=C\C=C2/CCC[C@]3(C)[C@@H]([C@H](C)CCCC(C)C)CC[C@@H]23)C[C@@H](O)C[C@@H]1O	4.43
COc1cc2nccc(Oc3ccc(NC(=O)C4(C(=O)Nc5ccc(F)cc5)CC4)cc3)c2cc1OC	9.24
Nc1cccc2c1C(=O)N(C1CCC(=O)NC1=O)C2=O (configuration not stated)	0.718
CCOC(=O)C1=C[C@@H](OC(CC)CC)[C@H](NC(C)=O)[C@@H](N)C1	-0.6
Nc1nc2c(ncn2COC(CO)CO)c(=O)[nH]1	-1.01
O=C(c1ccc(OCCN2CCCCC2)cc1)c1c(-c2ccc(O)cc2)sc2cc(O)ccc12	22.3
CC[C@@H]1C(=O)OC[C@@H]1Cc1cncn1C	-1.24
C=C[C@H]1CN2CC[C@H]1C[C@H]2[C@H](O)c1ccnc2ccc(OC)cc12	2.14
CCN1CCN(c2cc(-c3ccc(F)cc3)c3c(n2)CCCCCC3)CC1	21.9
Cc1cc2c(cc1S(N)(=O)=O)S(=O)(=O)CCC2	-0.717
C[C@@H]1CN(c2c(F)c(N)c3c(=O)c(C(=O)O)cn(C4CC4)c3c2F)C[C@H](C)N1	3.53
Cn1c(CNc2ccc(C(=N)N)cc2)nc2cc(C(=O)N(CCC(=O)O)c3ccccn3)ccc21	1.05
CCN(CC)CCOc1ccc(C(=C(Cl)c2ccccc2)c2ccccc2)cc1	45.2
C[C@@H]1O[C@@H]1P(=O)(O)O	-0.0992

System: DIPGX9 (diffuse intrinsic pontine glioma line)
Experiment: as above
Conditions: 33 µM
How it was run: as §1

Compound	growth inhibition [%]
Cc1ccc(-c2cc(C(F)(F)F)nn2-c2ccc(S(N)(=O)=O)cc2)cc1	0.265
CC(C)(C)C(=O)OCOP(=O)(COCCn1cnc2c(N)ncnc21)OCOC(=O)C(C)(C)C	19.5
NCCNCCNCCNCCN	2.04
CC(=O)[C@H]1CC[C@H]2[C@@H]3CC=C4C[C@@H](O)CC[C@]4(C)[C@H]3CC[C@]12C	-0.764
CC[C@H](C)C(=O)O[C@H]1C[C@@H](C)C=C2C=C[C@H](C)[C@H](CC[C@@H]3C[C@@H](O)CC(=O)O3)[C@H]21	5.72
CC(C)/N=c1\cc2n(-c3ccc(Cl)cc3)c3ccccc3nc-2cc1Nc1ccc(Cl)cc1	5.47
COc1ccc(O)cc1	0.0566
C[C@@H](NCCCc1cccc(C(F)(F)F)c1)c1cccc2ccccc12	5.87
NCCS(=O)(=O)O	0.788
CC(=O)SCC(Cc1ccccc1)C(=O)NCC(=O)OCc1ccccc1 (configuration not stated)	1.31
O=C(O)C1=CO[C@@H](O[C@@H]2O[C@H](CO)[C@@H](O)[C@H](O)[C@H]2O)[C@@H]2C(CO)=CC[C@H]12	-1.59
O=C1[C@H](CC[C@H](O)c2ccc(F)cc2)[C@@H](c2ccc(O)cc2)N1c1ccc(F)cc1	-0.813
CCCCC(=O)N(Cc1ccc(-c2ccccc2-c2nnn[nH]2)cc1)[C@H](C(=O)O)C(C)C	-0.058
O=c1[nH]cc(F)c(=O)[nH]1	10.5
CN(C)C/C=C/C(=O)Nc1cc2c(Nc3ccc(F)c(Cl)c3)ncnc2cc1O[C@H]1CCOC1	14.3
COc1cc(C(=O)NS(=O)(=O)c2ccccc2C)ccc1Cc1cn(C)c2ccc(NC(=O)OC3CCCC3)cc12	-1.19
c1ccc(CN(CC2=NCCN2)c2ccccc2)cc1	3.38
CC(C)CN(C[C@@H](O)[C@H](Cc1ccccc1)NC(=O)O[C@H]1CCOC1)S(=O)(=O)c1ccc(N)cc1	-0.297
COc1cccc2c1C(=O)c1c(O)c3c(c(O)c1C2=O)C[C@@](O)(C(C)=O)C[C@@H]3O[C@H]1C[C@H](N)[C@H](O)[C@H](C)O1	43.6
CCOc1ccc2ccccc2c1C(=O)N[C@@H]1C(=O)N2[C@@H]1SC(C)(C)[C@@H]2C(=O)O	-1.14

Compound	growth inhibition [%]
CCOc1nc2cccc(C(=O)OCc3oc(=O)oc3C)c2n1Cc1ccc(-c2ccccc2-c2noc(=O)[nH]2)cc1	0.141
COc1ccc2c(c1)c(CC(=O)OCC(=O)O)c(C)n2C(=O)c1ccc(Cl)cc1	5.54
N[C@@H]1CONC1=O	1.4
O=C(O)c1ccc(-n2nc(-c3ccccc3O)nc2-c2ccccc2O)cc1	-2.68
CCCCCCNC(=O)n1cc(F)c(=O)[nH]c1=O	14
C=C1/C(=C\C=C2/CCC[C@]3(C)[C@@H]([C@H](C)CCCC(C)C)CC[C@@H]23)C[C@@H](O)C[C@@H]1O	1.86
COc1cc2nccc(Oc3ccc(NC(=O)C4(C(=O)Nc5ccc(F)cc5)CC4)cc3)c2cc1OC	6.67
Nc1cccc2c1C(=O)N(C1CCC(=O)NC1=O)C2=O (configuration not stated)	-0.934
CCOC(=O)C1=C[C@@H](OC(CC)CC)[C@H](NC(C)=O)[C@@H](N)C1	-0.724
Nc1nc2c(ncn2COC(CO)CO)c(=O)[nH]1	1.05
O=C(c1ccc(OCCN2CCCCC2)cc1)c1c(-c2ccc(O)cc2)sc2cc(O)ccc12	1.84
CC[C@@H]1C(=O)OC[C@@H]1Cc1cncn1C	-1.88
C=C[C@H]1CN2CC[C@H]1C[C@H]2[C@H](O)c1ccnc2ccc(OC)cc12	2.35
CCN1CCN(c2cc(-c3ccc(F)cc3)c3c(n2)CCCCCC3)CC1	4.47
Cc1cc2c(cc1S(N)(=O)=O)S(=O)(=O)CCC2	1.06
C[C@@H]1CN(c2c(F)c(N)c3c(=O)c(C(=O)O)cn(C4CC4)c3c2F)C[C@H](C)N1	1.04
Cn1c(CNc2ccc(C(=N)N)cc2)nc2cc(C(=O)N(CCC(=O)O)c3ccccn3)ccc21	3.29
CCN(CC)CCOc1ccc(C(=C(Cl)c2ccccc2)c2ccccc2)cc1	12.3
C[C@@H]1O[C@@H]1P(=O)(O)O	1.37
